Measurements published in PubChem BioAssay (NCATS).
Inconclusive results are not listed. The source made the active and inactive calls. Calls follow the shape of the dose curve; as a rule, active = well fitted inhibition curve with a large enough effect; inconclusive = small, poorly fitted or top-dose-only effect; inactive = flat fitted curve, though single readings scatter.

Key:
[1] = qHTS profiling for inhibitors of Plasmodium falciparum proliferation (AID 504749);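 as to activity, negative = inhibition: 0% = DMSO vehicle and full inhibition = artemisinin control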; as to all read-outs here: nearly all actives have a fitted effect of over 60% in size; settings: P. falciparum in erythrocytes, SYBR Green DNA, 72 h; for activity, negative = inhibition: at 28.7 µM (top of the series)
In short: (§1)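 SYBR Green fluorescence of parasite DNA, read after lysis and overnight dark incubation, measured growth over 72 h in erythrocyte culture at 0.3% parasitemia and 2.5% hematocrit. Data normalised to DMSO and 0.29 uM artemisinin, with plate-drift correction.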

3D7 = assay: as above; settings: P. falciparum in erythrocytes, SYBR Green DNA, 72 h; series mostly up to 28.7 µM
In short: as §1

7G8 = assay: as above; settings: P. falciparum in erythrocytes, SYBR Green DNA, 72 h; series mostly up to 28.7 µM
In short: as §1
Potency is read from the fitted curve at half-maximal effect.

CCC(C)(S(=O)(=O)CC)S(=O)(=O)CC
inactive: activity, negative = inhibition ([1]; parasite line A) 9.02% | activity, negative = inhibition ([1]; parasite line B) 9.51% | Potency (3D7) | Potency (7G8)

C=CCN1CC[C@]23c4c5ccc(O)c4O[C@H]2[C@@H](O)C=C[C@H]3[C@H]1C5
inactive: activity, negative = inhibition ([1]; parasite line A) -14.2% | activity, negative = inhibition ([1]; parasite line B) 6.2% | Potency (3D7) | Potency (7G8)

O=C1CC[C@@]2(O)C3Cc4ccc(O)c5c4C2(CCN3CC2CC2)[C@H]1O5 (some centres not stated)
inactive: activity, negative = inhibition ([1]; parasite line A) 9.65% | activity, negative = inhibition ([1]; parasite line B) 8.16% | Potency (3D7) | Potency (7G8)

C=CCN1CCC23c4c5ccc(O)c4O[C@H]2C(=O)CC[C@@]3(O)C1C5 (some centres not stated)
inactive: activity, negative = inhibition ([1]; parasite line A) 8.48% | activity, negative = inhibition ([1]; parasite line B) -7.58% | Potency (3D7) | Potency (7G8)

CCC1(c2ccccc2)C(=O)NC(=O)N(C(=O)c2ccccc2)C1=O (configuration not stated)
inactive: activity, negative = inhibition ([1]; parasite line A) -16% | activity, negative = inhibition ([1]; parasite line B) 9.27% | Potency (3D7)
active: Potency (7G8) 10 µM

O=C1CCCCC1CN1CCCCC1 (configuration not stated)
inactive: activity, negative = inhibition ([1]; parasite line A) 6.14% | activity, negative = inhibition ([1]; parasite line B) 5.73% | Potency (3D7) | Potency (7G8)

O=[N+]([O-])C(Br)(CO)CO
inactive: activity, negative = inhibition ([1]; parasite line A) 4.06% | activity, negative = inhibition ([1]; parasite line B) -7.41% | Potency (3D7) | Potency (7G8)

CCOc1ccc2c3c1O[C@H]1[C@@H](O)C=C[C@H]4[C@@H](C2)N(C)CC[C@@]341
inactive: activity, negative = inhibition ([1]; parasite line A) 0.925% | activity, negative = inhibition ([1]; parasite line B) -4.11% | Potency (3D7) | Potency (7G8)

[O]=[Cd]
inactive: activity, negative = inhibition ([1]; parasite line A) 10.1% | activity, negative = inhibition ([1]; parasite line B) 8.29% | Potency (3D7) | Potency (7G8)

CCCCCCCCCC(=O)O[C@H]1CC[C@H]2[C@@H]3CCC4=CC(=O)CC[C@]4(C)[C@H]3CC[C@]12C
inactive: activity, negative = inhibition ([1]; parasite line A) 8.28% | activity, negative = inhibition ([1]; parasite line B) -5.1% | Potency (7G8)

O=C(CS(=O)C(c1ccccc1)c1ccccc1)NO (configuration not stated)
inactive: activity, negative = inhibition ([1]; parasite line A) -13.7% | activity, negative = inhibition ([1]; parasite line B) 0.0253% | Potency (3D7) | Potency (7G8)

CNC(=O)Oc1ccccc1C(=O)Nc1ccccc1
inactive: Potency (3D7)
active: Potency ([1]; parasite line B) 11.2 µM | Potency (7G8) 10 µM

CCC1(c2ccccc2)C(=O)NC(=O)N(C)C1=O (configuration not stated)
inactive: activity, negative = inhibition ([1]; parasite line A) 3.95% | activity, negative = inhibition ([1]; parasite line B) 7.56% | Potency (3D7)
active: Potency (7G8) 8.91 µM

[Cl-].[Cl-].[Hg+2]
active: Potency ([1]; parasite line A) 7.94 µM | Potency ([1]; parasite line B) 8.91 µM | Potency (3D7) 12.6 µM | Potency (7G8) 11.2 µM

CN1CCCC(=C(c2cccs2)c2cccs2)C1
inactive: activity, negative = inhibition ([1]; parasite line B) -19.2% | Potency (3D7)

Oc1cccc[c]1[Hg][Cl]
active: Potency ([1]; parasite line A) 5.01 µM | Potency ([1]; parasite line B) 6.31 µM | Potency (3D7) 8.91 µM | Potency (7G8) 1.78 µM

CN1[C@@H]2CC[C@H]1CC(OC1c3ccccc3CCc3ccccc31)C2 (some centres not stated)
active: Potency ([1]; parasite line A) 3.98 µM | Potency (7G8) 3.98 µM
inactive: Potency (3D7)

C[C@H]1CC[C@@H]2[C@@H](C)[C@H]3[C@H](C[C@H]4[C@@H]5CC=C6CC(O[C@@H]7O[C@H](CO)[C@H](O)[C@H](O[C@@H]8O[C@H](CO)[C@@H](O)[C@H](O)[C@H]8O)[C@H]7O[C@H]7O[C@@H](C)[C@H](O)[C@@H](O)[C@H]7O)CC[C@]6(C)[C@H]5CC[C@]34C)N2C1 (some centres not stated)
inactive: activity, negative = inhibition ([1]; parasite line A) -2.66% | activity, negative = inhibition ([1]; parasite line B) 12% | Potency (3D7) | Potency (7G8)
